# Screening results: PubChem, National Center for Advancing Translational Sciences (NCATS)
# D1 PAM – human D1 dopamine receptor positive modulation | P21728 | HEK293 TREx D1 cells, calcium flux, dopamine EC20 potentiation | potentiation, % at 10 µM | 360,000 tested, 0.036% active; in the data active = potentiation above about 30%; note: 0% is about no effect
# D1 agonist – agonists of human D1 dopamine receptor; AID 504660; activation, % at 2 µM; HEK293 T-REx D1 cells, calcium flux, agonist mode; P21728; 360,000 tested, 1% active; note: 0% is about no effect
#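 Inducible HEK293 T-REx D1 cells, force-coupled to calcium signalling, were plated at 4000 cells/well with tetracycline and held overnight at 30 C. After no-wash calcium dye loading, compound-evoked calcium rise over 180 s flagged agonists.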
# TRHR agonist – TRH receptor (human) agonism; P34981; TRHR cells, calcium flux fluo-8, FDSS agonist mode; activation, % at 2 µM; 360,000 tested, 0.18% active; AID 493084; note: 0% is about no effect
# Target sequence (P34981 whole entry, looked up): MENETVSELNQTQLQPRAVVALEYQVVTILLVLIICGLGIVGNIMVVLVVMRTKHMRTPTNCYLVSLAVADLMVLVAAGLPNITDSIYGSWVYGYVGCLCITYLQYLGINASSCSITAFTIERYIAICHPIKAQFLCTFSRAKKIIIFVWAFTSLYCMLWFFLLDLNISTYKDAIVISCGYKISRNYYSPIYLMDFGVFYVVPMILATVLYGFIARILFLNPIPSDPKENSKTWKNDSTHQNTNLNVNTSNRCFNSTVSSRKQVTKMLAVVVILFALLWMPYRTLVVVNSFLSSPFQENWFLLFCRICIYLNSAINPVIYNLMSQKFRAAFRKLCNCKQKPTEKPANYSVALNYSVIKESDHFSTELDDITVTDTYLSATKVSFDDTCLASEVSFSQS
#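 Steps: seed TRHR cells overnight; add fluo-8 no-wash Ca dye, RT 30 min–1.5 h; record 10 s baseline; pin-transfer compounds; monitor fluorescence 1 cycle/s for the agonist window. Calcium increases flag candidate agonists.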
# D1 antag – human D1 dopamine receptor antagonism; HEK293 TREx D1 cells, calcium flux, dopamine EC80; hits give low values; activity change, negative = inhibition, % at 10 µM; 360,000 tested, 3.2% active; in the data active = activity change below about -30%; note: % is set by controls: 0 for no effect and ±100 for the full control effect
#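 Kinetic fluorescence of a calcium dye serves as the read-out. D1-expressing Hek293 Trex cells, induced overnight at 30 C, are exposed to compound for 180 s before an EC80 dopamine addition, then read 180 s further.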
# TRHR PAM – allosterically enhances the human TRH receptor | enhancement, % at 2 µM | P34981 | TRHR cells, fluo-8 calcium fluorescence, EC20 TRH enhancement | AID 493056 | 360,000 tested, 0.66% active; in the data active = enhancement above about 30%; note: 0% is about no effect
#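 TRHR-expressing cells loaded with fluo-8 calcium dye were read kinetically (ex 480/em 530) during compound addition, then stimulated with an EC20 of TRH (10 nM final). Enhancement of the Gq-mediated intracellular calcium response was scored.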
# Starred values were filed as active, the others as inactive. This is a sample that favours compounds with a hit; in the whole collection about 4.7% have one here. Cut-off read from the data, not from the text of the source, unless noted: active = activation above about 30%; inactive = the rest.
SMILES,D1 PAM,D1 agonist,TRHR agonist,D1 antag,TRHR PAM
CC(=O)Nc1ccc(Sc2ncccc2C(=O)Nc2ccc(F)cc2)cn1,1.6,98.6*,28.1,3.0,4.5
Cc1ccc(Nc2nnc(-c3ccc(C)c(S(=O)(=O)N4CCOCC4)c3)c3ccccc23)c(C)c1,-3.1,-0.9,-1.2,-45.0*,8.7
CC(=O)c1ccc(-n2c(C)c(C(C)=O)c3cc(O)ccc32)cc1,3.9,4.1,-0.5,-22.2,3.5
O=C(c1ccccc1)C1CCN(C(=O)c2ccco2)CC1,59.2*,2.2,-0.2,-3.0,0.0
Cc1cc(C(=O)CSc2n[nH]c(N)n2)c(C)n1-c1ccc2c(c1)OCO2,-0.1,0.8,0.0,-39.6*,1.6
Cc1ccc(-c2nnc(Nc3ccc(O)cc3)c3ccccc23)cc1S(=O)(=O)NC(C)(C)CO,-2.7,-0.8,-0.7,-44.1*,18.5
N=c1n(Cc2ccccc2)c2ccccc2n1CC(O)COc1ccccc1 (stereo not drawn),-7.8,25.4,0.4,-30.9*,0.2
CCCCCCCCCCCCCCCC[n+]1cccc(C(=O)N(CC)CC)c1,15.1,279.2*,-0.4,-21.2,2.4
COc1ccc2oc3cc(C)[n+]([O-])c(-c4ccc(C)cc4)c3c2c1,0.7,0.7,-0.2,3.6,1.0
Cc1ccccc1COc1ccc(-c2nnn(CC(=O)O)n2)cc1,-2.0,-0.3,0.0,2.8,1.5
Cc1ccc(/C=C/c2nc3ccccc3[nH]2)cc1,-3.0,-0.6,-1.3,-13.6,7.7
COc1cc(Cl)c(NS(=O)(=O)c2ccc3c(c2)CC(C)N3C(=O)C2CCC2)c(OC)c1 (stereo not drawn),-3.9,14.2,-0.4,-31.0*,4.5
COc1ccc(N(C(=O)c2ccco2)S(=O)(=O)c2cc(OC)ccc2OC)cc1,-18.0,3.9,-1.1,-35.1*,-9.8
CN1CCN(S(=O)(=O)c2ccc(N(C)Cc3cccs3)nc2)CC1,-10.3,5.7,-0.5,-38.1*,4.2
Cc1c(Cl)cccc1NC(=O)CSc1sc2c(O)cc(=O)[nH]c2c1C#N,0.5,0.2,0.5,-7.0,-3.0
Cc1nc2ccc(S(=O)(=O)NCC(=O)N3CCCCC3)cc2s1,-2.9,1.2,-0.3,-0.6,-0.5
CN(C)C(=S)NCc1ccccc1,5.0,1.4,-0.2,-18.0,37.9*
COc1ccc(C)cc1NC(=O)Nc1ccc2c(c1)CCC2,-3.9,0.3,-0.2,-43.5*,-0.5
O=C(COC(=O)C1C2CC3OC(=O)C1C3C2)Nc1ccc(F)cc1 (stereo not drawn),-5.0,0.2,0.2,2.8,0.7
CCOc1cc(/C=N/n2cnnc2)cc(Br)c1O,-3.4,0.8,0.2,-91.7*,7.6
COc1ccc(/C=N/NC(=O)c2cc[n+]([O-])cc2)cc1,-4.5,1.3,0.1,7.0,-3.2
Cc1cccc(C)c1NC(=O)C(=O)NCCCN1CCOCC1,-6.3,4.7,0.2,2.6,-0.7
Cc1ccc([N+](=O)[O-])cc1N/C=C1\CCCCC1=O,-4.3,36.9*,-0.1,12.6,12.8
Cc1ccc(C)c(NC(=O)C(c2ccccc2)N2Cc3ccccc3C2=O)c1 (stereo not drawn),7.5,5.6,-0.4,-7.0,31.6*
Cc1cc2c(s1)c1cnn(Cc3ccc(S(C)(=O)=O)cc3)c(=O)c1n2C,13.0,6.7,-0.8,-2.1,-1.3
SMILES,D1 PAM,D1 agonist,TRHR agonist,D1 antag,TRHR PAM
Cc1ccc(-n2ncc3c(NC4CCCCCC4)ncnc32)cc1Cl,0.2,-1.7,0.3,3.0,-3.6
COc1ccccc1NC(=O)c1ccc(NC(=O)CSc2ncn[nH]2)cc1,-3.8,3.4,-0.3,-44.7*,-2.2
CC(=O)Nc1cc(C(=O)O)ccc1S(=O)(=O)c1ccc(C)cc1,6.8,0.5,0.5,4.2,3.7
Cc1ccc(S(=O)(=O)N(C)CC(=O)N2CCCCCC2)cc1,3.5,-3.8,-0.3,-1.9,33.5*
CCCOc1ccc(C(=O)Nc2sc3c(c2C(=O)OCC)CCCCC3)cc1,-1.3,-0.9,0.1,-31.0*,4.6
Cc1ccc(S(=O)(=O)c2nnn3c2nc(NC(C)C)c2cc(Cl)ccc23)cc1C,-4.4,0.0,-0.3,-52.0*,-3.8
Fc1ccccc1Cc1noc(CN2CCN(C/C=C/c3ccccc3)CC2)n1,3.7,1.2,-0.1,-52.8*,-4.9
COc1ccc(NC(=O)CSc2nc(-c3ccc(F)cc3)[nH]c2-c2ccc(C)cc2)cc1OC,-1.1,3.4,1.0,-18.4,-5.0
O=C(O)CCC(=O)N1N=C(c2ccccc2)CC1c1ccc2nccnc2c1 (stereo not drawn),-4.2,1.4,0.5,8.2,-4.1
O=C(CSc1nnc(CNC(=O)c2ccccc2)o1)c1ccc(Cl)cc1,-6.8,12.6,0.0,-43.2*,5.8
C=CCOc1ccccc1CN1CCC(Oc2cc(C(=O)NC3CC3)ccc2OC)CC1,-8.6,0.7,0.0,-74.3*,-3.6
CCC(=O)Nc1ccc(C(=O)Cn2ncc(Cl)c(Cl)c2=O)cc1,-0.5,-1.7,-0.8,-0.9,7.1
O=[N+]([O-])c1ccc(S(=O)(=O)N/N=C/c2ccsc2)cc1,-4.8,5.5,-0.1,-0.7,-7.8
COc1ccc(S(=O)(=O)N(C)C)cc1NC(=O)COC(=O)c1nc2nccc(C)n2n1,-1.8,1.0,0.7,-4.2,8.6
COc1ccc(C(=O)C2CCN(C(=O)c3ccc(C)cc3)CC2)cc1,-0.6,4.3,-0.9,-20.7,-4.9
Cc1cccc(NC(=O)C(NS(=O)(=O)c2cccc3nsnc23)c2ccccc2)c1C (stereo not drawn),0.9,1.3,0.5,26.6,-2.6
CN(Cc1ccon1)C(=O)CC1C(=O)NCCN1Cc1ccccc1C(F)(F)F (stereo not drawn),1.1,0.2,-0.1,-12.5,2.3
O=C(CN1C(=O)S/C(=C\c2cc(Cl)c(O)c(Cl)c2)C1=O)Nc1ccccc1,-2.1,48.3*,13.6,12.0,3.7
Cc1cccn2c(=O)c(C(=O)N3CCN(c4ccccc4)CC3)cnc12,0.6,-1.2,0.2,13.7,-4.3
COc1ccc(Cn2c(=O)[nH]c3cc(C(=O)N4CCN(Cc5ccccc5)CC4)ccc3c2=O)cc1,-4.0,3.7,0.2,-12.3,-0.7
CCOc1ccc(-c2nc3scc(-c4cccs4)c3c(=O)[nH]2)cc1,-8.9,5.3,0.3,-75.2*,1.7
CC(CC(=O)O)CC(=O)Nc1nncs1 (stereo not drawn),1.3,0.0,1.0,-5.9,19.2
COc1cc(C(=O)NCCc2cn3ccccc3n2)cc(OC)c1OC,-11.8,2.8,-0.2,5.7,30.1*
